Assay results published in PubChem BioAssay (Tox21).
Values joined by “and” are separate entries in the source; they are usually repeats but may differ in a detail not shown here. Equal entries are not always repeated. Records with an inconclusive call do not appear. Where a call stands in place of a potency, no number is given. Some compounds were tested as several samples or in several runs, with calls that do not always agree. Active and inactive are the calls of the source. Calls follow the shape of the dose curve; as a rule, active = well fitted curve in the direction sought with a large enough effect in the repeat runs; inconclusive = weak or mixed curves; inactive = no such curve, though single readings can be large; an effect the other way counts as inactive or inconclusive.

Experiments:
[1] = A CellTox Green Cytotoxicity Assay to monitor cytotoxicity in HEK293 cells - 24 hour (AID 1224875); also: series mostly up to about 77 µM; nearly all actives have a fitted effect of over 45% in size
Method in brief: (§1)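 Fluorescence intensity, read at 0, 8, 16, 24, 32 and 40 h of compound treatment, reflected dye binding to DNA of dead HEK293 cells; compounds (23 nL, DMSO) were added 5 h after plating cells with reagent.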

[2] = A CellTox Green Cytotoxicity Assay to monitor cytotoxicity in HepG2 cells - 16 hour (AID 1224876); also: nearly all actives have a fitted effect of over 45% in size
Method in brief: (§2)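 Using 1536-well format, dye-containing HepG2 suspension was seeded, allowed 5 h at 37 C/5% CO2, dosed by pintool with compounds, positive and negative controls, and imaged for fluorescence across 40 h.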

[3] = qHTS RealTime-Glo MT Cell Viability Assay in HepG2 cells - 32 hour (AID 1224877); also: nearly all actives have a fitted effect of over 55% in size
Method in brief: (§3)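 HepG2 cells (600/well) were dispensed with RealTime-Glo reagents, incubated 5 h at 37 °C, then treated with compounds in DMSO for up to 40 h. Nonlytic NanoLuc luminescence reflecting viable cells was read at each stated time point.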

[4] = A CellTox Green Cytotoxicity Assay to monitor cytotoxicity in HepG2 cells - 24 hour (AID 1224878); also: nearly all actives have a fitted effect of over 45% in size
Method in brief: as §2

[5] = A CellTox Green Cytotoxicity Assay to monitor cytotoxicity in HepG2 cells - 40 hour (AID 1224879); also: nearly all actives have a fitted effect of over 40% in size; also: potency is read from the fitted curve at half-maximal effect
Method in brief: as §2

[6] = qHTS RealTime-Glo MT Cell Viability Assay in HEK293 cells - 0 hour (AID 1224880); also: top concentration of the series differs between compounds; nearly all actives have a fitted effect of over 45% in size
Method in brief: (§4)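 Viable HEK293 cells reduce a cell-permeant prosubstrate; the product diffuses out and is consumed by NanoLuc in the medium to give light. Compounds went in after a 5 h incubation and plates were read over the treatment course.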

[7] = A CellTox Green Cytotoxicity Assay to monitor cytotoxicity in HEK293 cells - 32 hour (AID 1224881); also: nearly all actives have a fitted effect of over 40% in size; also: potency is read from the fitted curve at half-maximal effect
Method in brief: as §1

[8] = A CellTox Green Cytotoxicity Assay to monitor cytotoxicity in HepG2 cells - 0 hour (AID 1224882); also: nearly all actives have a fitted effect of over 35% in size
Method in brief: as §2

[9] = A CellTox Green Cytotoxicity Assay to monitor cytotoxicity in HepG2 cells - 32 hour (AID 1224883); also: nearly all actives have a fitted effect of over 50% in size
Method in brief: as §2

[10] = A CellTox Green Cytotoxicity Assay to monitor cytotoxicity in HEK293 cells - 8 hour (AID 1224884); also: nearly all actives have a fitted effect of over 35% in size
Method in brief: as §1

[11] = qHTS RealTime-Glo MT Cell Viability Assay in HepG2 cells - 16 hour (AID 1224885); also: nearly all actives have a fitted effect of over 50% in size
Method in brief: as §3

[12] = qHTS RealTime-Glo MT Cell Viability Assay in HEK293 cells - 24 hour (AID 1224886); also: nearly all actives have a fitted effect of over 50% in size; also: potency is read from the fitted curve at half-maximal effect
Method in brief: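 HEK293 cells seeded with NanoLuc/prosubstrate reagent, rested 5 h at 37 C, then dosed and kept at 37 C up to 40 h. Nonlytic real-time luminescence from viable cells read at 0, 8, 16, 24, 32 and 40 h.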

[13] = A CellTox Green Cytotoxicity Assay to monitor cytotoxicity in HEK293 cells - 16 hour (AID 1224888); also: nearly all actives have a fitted effect of over 35% in size
Method in brief: as §1

[14] = qHTS RealTime-Glo MT Cell Viability Assay in HepG2 cells - 0 hour (AID 1224889); also: nearly all actives have a fitted effect of over 50% in size
Method in brief: as §3

[15] = A CellTox Green Cytotoxicity Assay to monitor cytotoxicity in HepG2 cells - 8 hour (AID 1224890); also: nearly all actives have a fitted effect of over 45% in size
Method in brief: as §2

[16] = qHTS assay to identify small molecule antagonists of the estrogen receptor alpha (ER-alpha) signaling pathway using the BG1 cell line in the presence of 0.1 nM 17-beta-estradiol - cell viability counter screen (AID 1259241); also: nearly all actives have a fitted effect of over 40% in size
Method in brief: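 Measures cytotoxicity alongside the ER-alpha antagonist readout: VM7Luc4E2 cells, charcoal-stripped serum, 0.1 nM 17beta-estradiol final, 22 hr compound incubation at 37C, CellTiter-Fluor fluorescence.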

[17] = qHTS assay to identify small molecule antagonists of the androgen receptor (AR) signaling pathway using the MDA cell line in the presence of 0.5 nM R1881 - cell viability counter screen (AID 1259242); also: nearly all actives have a fitted effect of over 45% in size
Method in brief: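 Viability of MDA-kb2 cells was multiplexed with the luciferase AR readout; after 16 hr with compounds and R1881 at 0.5 nM final, CellTiter-Fluor fluorescence was recorded.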

[18] = molecular target: Estrogen receptor (Homo sapiens) (UniProt P03372); experiment: qHTS assay to identify small molecule antagonists of the estrogen receptor alpha (ER-alpha) signaling pathway using the BG1 cell line in the presence of 0.1 nM 17-beta-estradiol (AID 1259244); also: nearly all actives have a fitted effect of over 50% in size
Chain of Estrogen receptor (Homo sapiens) (P03372 whole entry, looked up): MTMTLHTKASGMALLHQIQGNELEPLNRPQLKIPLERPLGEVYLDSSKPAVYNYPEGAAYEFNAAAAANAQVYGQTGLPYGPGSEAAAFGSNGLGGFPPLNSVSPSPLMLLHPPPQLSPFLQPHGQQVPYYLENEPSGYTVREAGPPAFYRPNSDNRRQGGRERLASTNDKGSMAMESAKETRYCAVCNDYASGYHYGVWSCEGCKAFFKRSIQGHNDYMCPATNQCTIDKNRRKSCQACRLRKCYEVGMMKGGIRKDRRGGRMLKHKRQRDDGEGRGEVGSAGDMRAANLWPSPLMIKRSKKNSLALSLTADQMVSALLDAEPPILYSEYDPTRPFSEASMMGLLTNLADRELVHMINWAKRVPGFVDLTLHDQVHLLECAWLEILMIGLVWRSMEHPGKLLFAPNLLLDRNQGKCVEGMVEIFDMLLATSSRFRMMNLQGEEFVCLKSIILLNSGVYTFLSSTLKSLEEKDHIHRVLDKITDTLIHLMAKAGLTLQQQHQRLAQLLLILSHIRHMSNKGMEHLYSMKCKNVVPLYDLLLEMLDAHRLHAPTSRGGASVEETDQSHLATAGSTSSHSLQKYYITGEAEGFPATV
Method in brief: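 Estradiol at 0.1 nM (final) stimulates the endogenous ER-alpha of VM7Luc4E2 cells carrying an ERE-driven luciferase; compounds are co-incubated 22 h at 37C and luciferase output quantified by luminescence.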

[19] = qHTS RealTime-Glo MT Cell Viability Assay in HEK293 cells - 8 hour (AID 1224887)
Method in brief: as §4

[20] = molecular target: Androgen receptor (Homo sapiens) (UniProt P10275); experiment: qHTS assay to identify small molecule antagonists of the androgen receptor (AR) signaling pathway using the MDA cell line in the presence of 0.5 nM R1881 (AID 1259243); also: nearly all actives have a fitted effect of over 50% in size; also: potency is read from the fitted curve at half-maximal effect
Chain of Androgen receptor (Homo sapiens) (P10275 whole entry, looked up): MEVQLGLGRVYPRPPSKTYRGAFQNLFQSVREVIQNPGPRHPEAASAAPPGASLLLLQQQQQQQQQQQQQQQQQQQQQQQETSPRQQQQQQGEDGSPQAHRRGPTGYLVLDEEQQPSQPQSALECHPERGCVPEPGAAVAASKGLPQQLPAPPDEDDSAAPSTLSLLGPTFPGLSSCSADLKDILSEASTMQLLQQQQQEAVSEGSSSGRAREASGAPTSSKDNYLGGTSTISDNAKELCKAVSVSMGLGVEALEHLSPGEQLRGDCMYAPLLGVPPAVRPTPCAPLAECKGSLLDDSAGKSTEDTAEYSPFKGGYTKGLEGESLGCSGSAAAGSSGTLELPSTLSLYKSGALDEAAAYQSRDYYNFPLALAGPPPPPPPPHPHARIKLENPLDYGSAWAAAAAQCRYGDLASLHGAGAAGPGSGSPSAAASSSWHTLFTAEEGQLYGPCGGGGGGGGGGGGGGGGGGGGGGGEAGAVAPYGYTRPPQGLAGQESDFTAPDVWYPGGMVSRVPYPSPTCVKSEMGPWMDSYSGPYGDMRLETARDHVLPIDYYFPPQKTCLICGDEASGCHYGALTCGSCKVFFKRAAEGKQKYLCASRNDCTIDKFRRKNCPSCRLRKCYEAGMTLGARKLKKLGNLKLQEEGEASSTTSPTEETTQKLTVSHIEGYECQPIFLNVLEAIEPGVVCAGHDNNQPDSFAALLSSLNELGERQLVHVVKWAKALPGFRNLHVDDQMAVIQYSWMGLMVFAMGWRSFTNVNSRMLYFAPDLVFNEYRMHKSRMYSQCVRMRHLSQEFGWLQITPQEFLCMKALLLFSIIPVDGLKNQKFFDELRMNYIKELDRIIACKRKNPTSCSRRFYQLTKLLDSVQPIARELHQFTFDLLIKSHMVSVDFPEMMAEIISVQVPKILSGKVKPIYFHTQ
Method in brief: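 Reporter cells cultured without CO2 receive test chemicals, then 0.5 nM R1881 final; after 16 hr at 37C, ONE-Glo is added and light output recorded.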

| Compound | Potency [1] | Potency [2] | outcome [3] | Potency [4] | Potency [5] | outcome [6] | Potency [7] | Potency [8] | Potency [9] | Potency [10] | outcome [11] | Potency [12] | Potency [13] | outcome [14] | Potency [15] | Potency [16] | outcome [17] | Potency [18] | outcome [19] | Potency [20] |
| --- | --- | --- | --- | --- | --- | --- | --- | --- | --- | --- | --- | --- | --- | --- | --- | --- | --- | --- | --- | --- |
| C1CC2OC2CC1C1CO1 (stereo not drawn) | inactive | inactive | inactive | inactive | inactive | inactive | inactive | inactive | inactive | inactive | inactive | inactive | inactive | inactive | inactive | inactive | inactive | inactive |  |  |
| CC(C)(C)C(O)(CCc1ccc(Cl)cc1)Cn1cncn1 (stereo not drawn) | inactive | inactive | inactive |  |  | inactive | inactive | inactive |  | inactive | inactive | 49.6 µM (active) and 54.9 µM (active) | inactive | inactive | inactive | inactive | inactive |  |  |  |
| CC(NC(C)(C)C)C(=O)c1cccc(Cl)c1 (stereo not drawn) | inactive | inactive |  | inactive | inactive | inactive | inactive | inactive | inactive | inactive | inactive | inactive | inactive | inactive | inactive | inactive | inactive |  | inactive |  |
| Nc1ccc(Cc2ccc(N)cc2)cc1 | inactive | inactive | inactive | inactive | inactive | inactive | inactive | inactive | inactive | inactive | inactive | inactive | inactive | inactive | inactive | inactive | inactive |  |  |  |
| Clc1cccc(Cl)c1Cl | inactive | inactive | inactive | inactive | inactive | inactive | inactive | inactive | inactive | inactive | inactive | inactive | inactive | inactive | inactive | inactive |  |  |  |  |
| CC(C)C#N | inactive | inactive |  | inactive | inactive | inactive | inactive | inactive | inactive | inactive | inactive | inactive | inactive | inactive | inactive | inactive | inactive |  | inactive |  |
| CCc1cccc(C)c1N(C(=O)CCl)C(C)COC (stereo not drawn) | inactive | inactive | inactive | inactive | inactive | inactive | inactive | inactive | inactive | inactive | inactive | inactive | inactive | inactive | inactive | inactive | inactive |  |  |  |
| c1ccc(-c2ccccc2)cc1 | inactive | inactive |  | inactive | 49.4 µM (active) and inactive | inactive | inactive | inactive | inactive | inactive | inactive | inactive | inactive | inactive | inactive | inactive | inactive | inactive | inactive | inactive |
| COc1ccc2c3c1O[C@H]1[C@@H](O)C=C[C@H]4[C@@H](C2)N(C)CC[C@@]341 | inactive | inactive |  | inactive | 30.4 µM (active) and inactive | inactive | inactive | inactive | inactive | inactive | inactive | 48.2 µM (active) and inactive | inactive | inactive | inactive | inactive | inactive | inactive | inactive |  |
| CCCC1COC(Cn2cncn2)(c2ccc(Cl)cc2Cl)O1 (stereo not drawn) |  | inactive | inactive | inactive |  | inactive | 49.9 µM (active) and inactive | inactive |  | inactive | inactive | 25 µM (active) and 24.5 µM (active) | inactive | inactive | inactive | inactive |  |  |  | 31.2 µM (active) and 30.6 µM (active) |
| CCCCCCCCCl | inactive | inactive |  | inactive | inactive | inactive | inactive | inactive | inactive | inactive | inactive | inactive | inactive | inactive | inactive | inactive |  | inactive |  |  |
